# Source: the supplement of paper PMC10646978
# ± gives the standard deviation.
# Experiments:
# Settings in all cases: modulator concentration 10 µM
# [1] = tested on: RAW-Dual (murine macrophage reporter line); assay: NF-kB reporter (SEAP) activity fold change vs agonist alone; higher = enhanced NF-kB activity
# In short: (§1)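 Overnight stimulation with a PRR agonist followed pre-incubation for 1 hour at 37 °C with compound at 10 μM final. This was done in RAW-Dual murine macrophage reporter cells seeded at 50 000 per well in 384-well plates. NF-κB (SEAP, QUANTI-Blue absorbance at 620 nm) and IRF (Lucia luciferase, QUANTI-Luc luminescence) were read from the supernatant. Each reporter's fold change relative to the mean agonist-only control on the same plate was averaged over replicate plates.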
# [2] = tested on: RAW-Dual (murine macrophage reporter line); assay: IRF reporter (Lucia luciferase) activity fold change vs agonist alone; higher = enhanced IRF activity
# In short: as §1
# [3] = tested on: RAW-Dual (murine macrophage reporter line); assay: viability score (confluency relative to resting cells, overnight) (fraction); higher = more viable, active = viable (0.7 or more)
# In short: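 Overnight exposure to 10 μM final compound was carried out on RAW-Dual macrophages in 384-well plates. IncuCyte software generated two confluency masks over all wells imaged with IncuCyte. The viability score gives confluency in relation to resting cells. A compound met the cutoff if each mask exceeded 70% of resting cells.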
# [4] = agonist: CpG ODN 1826 0.5 ug/mL
SMILES,"NF-kB reporter [1, 4]",NF-kB reporter ([1]; agonist: LPS 0.1 ug/mL),NF-kB reporter ([1]; agonist: MPLA […]),IRF reporter ([2]; agonist: 3'3'-cGAMP 10 ug/mL),IRF reporter ([2]; agonist: LPS 0.1 ug/mL),IRF reporter ([2]; agonist: MPLA […]),viability score [3]
Nc1ncnc2c1ncn2[C@@H]1O[C@H](COP(=O)(O)O)[C@@H](O)[C@H]1O [Prestw-356],1.37 ± 0.16,1.09 ± 0.11,1.23 ± 0.12,1.32 ± 0.069,1.21 ± 0.16,1.36 ± 0.28,1.03 (active)
c1cn2cc(-c3ccc4cn[nH]c4c3)nc(Nc3ccc(N4CCOCC4)cc3)c2n1,0.99 ± 0.24,0.759 ± 0.06,1.25 ± 0.12,0.24 ± 0.015,0.897 ± 0.12,1.1 ± 0.26,0.978 (active)
N#Cc1c(N=Cc2ccc(O)cc2)sc2c1CCCC2,0.688 ± 0.055,0.94 ± 0.069,0.979 ± 0.11,0.713 ± 0.049,1.17 ± 0.22,1.23 ± 0.24,0.997 (active)
CN(C(=O)c1cncc(F)c1)C1CN(c2ccc3nnc(C4CC4)n3n2)C1,0.937 ± 0.055,0.988 ± 0.078,0.83 ± 0.082,0.956 ± 0.087,0.991 ± 0.14,0.859 ± 0.4,1 (active)
CC(=O)n1cc(C=C(C)[N+](=O)[O-])c2ccccc21,1.07 ± 0.091,0.607 ± 0.079,0.419 ± 0.055,0.445 ± 0.015,0.297 ± 0.11,0.183 ± 0.067,0.861 (active)
C#Cc1cccc(Nc2ncnc3cc(OCCOC)c(OCCOC)cc23)c1,0.819 ± 0.051,1.1 ± 0.092,0.945 ± 0.05,0.948 ± 0.055,1.05 ± 0.16,1.13 ± 0.3,0.993 (active)
COCCOC(=O)C1=C(C)NC(C)=C(C(=O)OC(C)C)C1c1cccc([N+](=O)[O-])c1 (configuration not stated),0.837 ± 0.07,1.05 ± 0.064,0.88 ± 0.076,1.11 ± 0.037,1.31 ± 0.18,1.11 ± 0.13,0.979 (active)
Cl.N=C(N)NC(=O)c1nc(Cl)c(N)nc1N,1.2 ± 0.18,1.15 ± 0.22,0.891 ± 0.063,0.984 ± 0.03,1.4 ± 0.25,1.3 ± 0.12,0.988 (active)
COc1ccc(OC)c(NC(=O)COc2cccc3c2OC(C)(C)C3)c1,0.489 ± 0.039,1.2 ± 0.095,1.22 ± 0.053,0.777 ± 0.054,0.912 ± 0.059,1.02 ± 0.077,0.976 (active)
O=C1c2ccccc2C(=O)c2c1ccc(O)c2O,1.03 ± 0.098,1.06 ± 0.054,1.02 ± 0.027,0.948 ± 0.084,0.949 ± 0.039,0.978 ± 0.076,0.999 (active)
CCOc1ccc(C=C2SC(=S)N(C)C2=O)cc1,0.96 ± 0.075,1.01 ± 0.072,0.905 ± 0.073,0.962 ± 0.049,1.39 ± 0.15,1.3 ± 0.23,1.01 (active)
CCOc1ccc(Cc2cc([C@@H]3O[C@H](SC)[C@@H](O)[C@H](O)[C@H]3O)ccc2Cl)cc1,0.968 ± 0.25,1.27 ± 0.072,1.06 ± 0.098,1.03 ± 0.053,0.957 ± 0.18,1.07 ± 0.11,0.694 (inactive)
CC1CC2(NC(=O)NC2=O)C(C)CN1C (configuration not stated),0.933 ± 0.061,1.01 ± 0.088,0.87 ± 0.053,0.99 ± 0.034,1.34 ± 0.2,1.21 ± 0.15,1 (active)
CCCc1nc(-c2ccccc2)c(-c2ccc(OC)c(OC)c2)c(=O)[nH]1,0.803 ± 0.067,0.844 ± 0.1,1.06 ± 0.1,0.933 ± 0.057,1.46 ± 0.084,1.78 ± 0.16,1.01 (active)
Clc1ccc(C=NNc2cc(N3CCCC3)nc(N3CCCC3)n2)c(Cl)c1,0.988 ± 0.076,0.983 ± 0.081,0.987 ± 0.1,0.99 ± 0.062,1.21 ± 0.15,1.31 ± 0.25,1.04 (active)
CCOc1cccc2sc(=NC(=O)c3ccc(S(=O)(=O)N4CCOCC4)cc3)n(C)c12,0.991 ± 0.31,1.14 ± 0.16,0.989 ± 0.13,0.97 ± 0.025,1.06 ± 0.14,1.27 ± 0.15,0.995 (active)
O=c1[nH]c2ccccc2n1CCN1CCN(c2cccc(C(F)(F)F)c2)CC1,0.278 ± 0.037,0.403 ± 0.097,0.448 ± 0.028,0.953 ± 0.034,1.24 ± 0.34,1.51 ± 0.2,0.915 (active)
COc1ccc(N(CC(=O)N(C)Cc2ccccc2)S(C)(=O)=O)cc1OC,1.08 ± 0.086,1.02 ± 0.083,1.05 ± 0.08,1.03 ± 0.026,1.45 ± 0.21,1.1 ± 0.18,1.01 (active)
CC(=Cc1ccccc1)CN1CC(C)OC(C)C1 (configuration not stated),0.788 ± 0.063,0.788 ± 0.05,1.04 ± 0.12,0.933 ± 0.044,1.28 ± 0.074,1.47 ± 0.17,0.956 (active)
CCC(C)NS(=O)(=O)c1ccc([N+](=O)[O-])cc1 (configuration not stated),1.13 ± 0.11,1.05 ± 0.075,0.977 ± 0.034,0.883 ± 0.05,1.13 ± 0.1,1.18 ± 0.14,0.998 (active)
CC(=O)OCCN(CCOC(C)=O)c1c(C)[nH]c(=O)[nH]c1=O,0.864 ± 0.067,0.809 ± 0.079,0.994 ± 0.089,0.976 ± 0.05,1.52 ± 0.093,1.7 ± 0.17,1.02 (active)
COc1cccc(CCc2ccccc2OCC(CN(C)C)OC(=O)CCC(=O)O)c1.Cl (configuration not stated),0.428 ± 0.063,0.948 ± 0.3,0.925 ± 0.057,0.512 ± 0.018,1.25 ± 0.31,0.984 ± 0.19,0.995 (active)
CN(C)CCCN1c2ccccc2CCc2ccc(Cl)cc21.Cl,0.559 ± 0.098,1.15 ± 0.43,1.64 ± 0.2,0.503 ± 0.02,1.18 ± 0.53,1.78 ± 0.18,0.239 (inactive)
COC(=O)c1ccccc1NC(=O)CCc1ccc(Oc2cc([N+](=O)[O-])cc([N+](=O)[O-])c2)cc1,1.22 ± 0.11,1.08 ± 0.079,1.13 ± 0.072,0.431 ± 0.054,1.03 ± 0.17,0.766 ± 0.17,1.01 (active)
COC(=O)N[C@H](C(=O)N1CCC[C@H]1c1ncc(-c2ccc(-c3ccc(-c4cnc([C@@H]5CCCN5C(=O)[C@@H](NC(=O)OC)C(C)C)[nH]4)cc3)cc2)[nH]1)C(C)C,0.724 ± 0.098,1.17 ± 0.46,1.22 ± 0.074,0.757 ± 0.12,1.52 ± 0.3,4.38 ± 1.3,0.987 (active)
COc1cc(-c2nnc(SCc3ccc([N+](=O)[O-])cc3)n2-c2ccccc2)cc(OC)c1OC,0.986 ± 0.095,0.942 ± 0.053,0.994 ± 0.074,1.07 ± 0.067,1.37 ± 0.2,0.969 ± 0.06,1.01 (active)
